Consider 1 sequence from PMC7862700, “An all-to-all approach to the identification of sequence-specific readers for epigenetic DNA modifications on cytosine”.

Holding throughout (assay): DAPPL (digital affinity profiling via proximity ligation, sequencing); 10 mM Tris-HCl pH 7.5, 50 mM NaCl, 1 mM DTT, 4% glycerol, room temperature, 30 min; GST-TFs on glutathione beads, 16-mer random dsDNA library, 0.1% formaldehyde crosslink after washing; high values mean tight binding
What all share (conditions): protein: recombinant; tags: N-terminal GST; dsDNA, one strand shown

Test [1] deals with T1, ELK1 (Homo sapiens, UniProt P19419 1-428).
T1 sequence: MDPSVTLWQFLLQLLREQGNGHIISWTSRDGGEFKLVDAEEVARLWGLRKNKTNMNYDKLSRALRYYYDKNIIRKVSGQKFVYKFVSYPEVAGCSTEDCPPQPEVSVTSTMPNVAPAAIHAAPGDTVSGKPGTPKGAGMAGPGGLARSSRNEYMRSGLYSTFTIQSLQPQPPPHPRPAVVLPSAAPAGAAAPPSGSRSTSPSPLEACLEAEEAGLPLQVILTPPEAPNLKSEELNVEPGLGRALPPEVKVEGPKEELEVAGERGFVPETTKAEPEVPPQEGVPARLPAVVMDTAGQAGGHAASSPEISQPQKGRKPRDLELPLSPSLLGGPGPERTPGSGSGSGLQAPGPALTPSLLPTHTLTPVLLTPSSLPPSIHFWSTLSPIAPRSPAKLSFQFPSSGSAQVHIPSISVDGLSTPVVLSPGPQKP
The method, boiled down: (§1)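 Pools were built from human transcription factors expressed in yeast as GST fusions, captured on glutathione beads and DNA-barcoded, along with a tag-only sample. Incubation with 200 nmole of a 16-mer random double-stranded DNA library lasted 30 min at room temperature in Tris/NaCl/DTT/glycerol buffer, and was followed by washing, 0.1% formaldehyde crosslinking, proximity ligation, PCR amplification and Illumina NextSeq500 sequencing. Binding signal is the quotient of each hexamer's read frequency for a factor and its frequency for the tag-only sample.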

Test [2] has as its target T2, GABPA (Homo sapiens, UniProt Q06546 1-454).
T2 sequence: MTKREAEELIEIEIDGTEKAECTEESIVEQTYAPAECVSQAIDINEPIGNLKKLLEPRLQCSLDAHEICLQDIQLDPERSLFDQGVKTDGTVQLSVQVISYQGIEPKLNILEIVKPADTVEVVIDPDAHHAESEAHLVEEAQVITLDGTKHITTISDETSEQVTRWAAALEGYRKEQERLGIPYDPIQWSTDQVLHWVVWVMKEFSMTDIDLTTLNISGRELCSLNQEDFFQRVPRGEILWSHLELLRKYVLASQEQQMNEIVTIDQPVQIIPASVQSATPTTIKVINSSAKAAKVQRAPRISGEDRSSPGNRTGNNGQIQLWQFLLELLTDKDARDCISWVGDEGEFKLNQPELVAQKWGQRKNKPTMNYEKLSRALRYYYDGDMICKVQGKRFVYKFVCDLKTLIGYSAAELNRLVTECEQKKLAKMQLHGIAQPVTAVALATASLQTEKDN
Put shortly:
as §1

The target of test [3] is T3, ERG (Homo sapiens, UniProt P11308 1-479).
T3 sequence: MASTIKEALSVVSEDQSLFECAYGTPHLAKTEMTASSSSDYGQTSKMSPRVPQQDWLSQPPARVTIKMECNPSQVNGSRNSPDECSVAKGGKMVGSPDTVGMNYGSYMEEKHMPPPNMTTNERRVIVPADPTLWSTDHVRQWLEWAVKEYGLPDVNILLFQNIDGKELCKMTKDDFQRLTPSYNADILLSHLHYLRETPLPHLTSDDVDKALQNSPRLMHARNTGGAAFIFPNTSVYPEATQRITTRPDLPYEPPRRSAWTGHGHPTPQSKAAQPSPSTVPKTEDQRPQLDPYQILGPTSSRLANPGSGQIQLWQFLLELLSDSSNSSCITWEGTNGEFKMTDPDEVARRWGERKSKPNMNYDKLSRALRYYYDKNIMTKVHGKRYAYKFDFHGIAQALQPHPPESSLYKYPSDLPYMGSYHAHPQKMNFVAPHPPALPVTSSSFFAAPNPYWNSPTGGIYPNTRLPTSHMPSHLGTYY
The method, boiled down: as §1

The target in test [4] is ELF1 (Homo sapiens, UniProt P32519 1-619). The method, boiled down: as §1
Sequence of ELF1 (P32519 whole entry): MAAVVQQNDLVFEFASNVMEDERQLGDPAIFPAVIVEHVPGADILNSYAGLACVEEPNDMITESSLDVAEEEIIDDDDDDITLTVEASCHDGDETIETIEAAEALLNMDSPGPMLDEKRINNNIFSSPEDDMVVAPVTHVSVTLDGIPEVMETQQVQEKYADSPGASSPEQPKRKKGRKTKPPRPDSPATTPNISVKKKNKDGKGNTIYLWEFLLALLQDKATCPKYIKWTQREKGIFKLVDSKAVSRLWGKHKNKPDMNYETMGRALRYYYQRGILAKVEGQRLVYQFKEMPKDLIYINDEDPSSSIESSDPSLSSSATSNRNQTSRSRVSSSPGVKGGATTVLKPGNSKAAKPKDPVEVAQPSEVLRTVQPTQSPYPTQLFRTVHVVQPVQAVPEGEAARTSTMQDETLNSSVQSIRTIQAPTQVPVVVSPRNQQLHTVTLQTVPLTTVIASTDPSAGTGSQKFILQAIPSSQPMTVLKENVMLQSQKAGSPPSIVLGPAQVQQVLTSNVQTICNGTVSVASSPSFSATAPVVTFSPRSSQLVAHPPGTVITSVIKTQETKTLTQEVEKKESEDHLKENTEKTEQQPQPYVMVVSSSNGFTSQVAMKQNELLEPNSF
Test [5] deals with T4, EHF (Homo sapiens, UniProt Q9NZC4 1-300).
T4 sequence: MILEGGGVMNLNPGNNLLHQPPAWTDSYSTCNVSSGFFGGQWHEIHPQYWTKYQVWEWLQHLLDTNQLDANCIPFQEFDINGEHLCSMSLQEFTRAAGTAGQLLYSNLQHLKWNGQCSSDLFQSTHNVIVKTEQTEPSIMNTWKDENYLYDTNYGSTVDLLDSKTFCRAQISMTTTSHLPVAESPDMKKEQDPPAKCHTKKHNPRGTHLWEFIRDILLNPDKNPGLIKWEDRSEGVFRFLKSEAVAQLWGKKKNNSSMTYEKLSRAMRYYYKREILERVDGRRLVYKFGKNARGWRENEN
Put shortly: as §1

Test [6] addresses SPI1 (Homo sapiens, UniProt P17947 1-270). The method, boiled down:
as §1

The target of test [7] is SPIB (Homo sapiens, UniProt Q01892 1-262). The method, boiled down:
as §1

The target in test [8] is T5, FEV (Homo sapiens, UniProt Q99581 1-238).
T5 sequence: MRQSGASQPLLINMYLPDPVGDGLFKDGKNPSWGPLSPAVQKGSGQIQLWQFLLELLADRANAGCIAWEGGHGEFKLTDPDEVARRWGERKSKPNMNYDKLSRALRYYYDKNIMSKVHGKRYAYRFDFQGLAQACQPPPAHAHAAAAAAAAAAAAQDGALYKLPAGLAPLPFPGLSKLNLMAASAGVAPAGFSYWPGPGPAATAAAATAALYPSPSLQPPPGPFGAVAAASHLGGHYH
Put shortly:
as §1

For test [9], the target named is ETV5 (Homo sapiens, UniProt P41161 1-510). The method, boiled down:
as §1

In test [10] the target is T6, ELK4 (Homo sapiens, UniProt P28324-2 1-405).
T6 sequence: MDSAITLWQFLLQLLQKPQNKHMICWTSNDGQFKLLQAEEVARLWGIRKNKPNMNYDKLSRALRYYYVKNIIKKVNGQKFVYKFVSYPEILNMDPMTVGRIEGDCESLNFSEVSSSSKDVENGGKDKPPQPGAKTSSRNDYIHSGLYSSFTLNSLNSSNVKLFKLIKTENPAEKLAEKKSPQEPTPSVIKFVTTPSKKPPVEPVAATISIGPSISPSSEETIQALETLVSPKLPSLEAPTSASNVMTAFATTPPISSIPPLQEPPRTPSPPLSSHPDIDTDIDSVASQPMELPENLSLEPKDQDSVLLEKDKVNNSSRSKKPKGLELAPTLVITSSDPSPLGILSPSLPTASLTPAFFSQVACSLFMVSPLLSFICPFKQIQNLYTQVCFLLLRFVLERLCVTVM
Put shortly: as §1

The target of test [11] is ETV1 (Homo sapiens, UniProt P50549 1-477). The method, boiled down: as §1
Sequence of ETV1 (P50549 whole entry): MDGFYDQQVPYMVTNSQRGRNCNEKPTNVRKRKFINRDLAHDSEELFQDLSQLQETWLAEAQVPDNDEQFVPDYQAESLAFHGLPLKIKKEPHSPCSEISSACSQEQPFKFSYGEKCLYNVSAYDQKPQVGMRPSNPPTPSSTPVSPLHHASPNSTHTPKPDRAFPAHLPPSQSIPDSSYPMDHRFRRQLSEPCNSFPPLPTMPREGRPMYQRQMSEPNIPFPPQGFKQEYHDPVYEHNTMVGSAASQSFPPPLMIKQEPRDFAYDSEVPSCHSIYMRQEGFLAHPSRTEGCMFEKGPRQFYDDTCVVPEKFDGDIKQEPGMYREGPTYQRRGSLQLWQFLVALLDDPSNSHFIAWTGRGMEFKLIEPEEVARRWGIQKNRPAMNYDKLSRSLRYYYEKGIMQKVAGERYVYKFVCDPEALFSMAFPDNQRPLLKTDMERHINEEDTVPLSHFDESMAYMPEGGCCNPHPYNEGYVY
For test [12], the target named is T7, ERF (Homo sapiens, UniProt P50548 1-548).
T7 sequence: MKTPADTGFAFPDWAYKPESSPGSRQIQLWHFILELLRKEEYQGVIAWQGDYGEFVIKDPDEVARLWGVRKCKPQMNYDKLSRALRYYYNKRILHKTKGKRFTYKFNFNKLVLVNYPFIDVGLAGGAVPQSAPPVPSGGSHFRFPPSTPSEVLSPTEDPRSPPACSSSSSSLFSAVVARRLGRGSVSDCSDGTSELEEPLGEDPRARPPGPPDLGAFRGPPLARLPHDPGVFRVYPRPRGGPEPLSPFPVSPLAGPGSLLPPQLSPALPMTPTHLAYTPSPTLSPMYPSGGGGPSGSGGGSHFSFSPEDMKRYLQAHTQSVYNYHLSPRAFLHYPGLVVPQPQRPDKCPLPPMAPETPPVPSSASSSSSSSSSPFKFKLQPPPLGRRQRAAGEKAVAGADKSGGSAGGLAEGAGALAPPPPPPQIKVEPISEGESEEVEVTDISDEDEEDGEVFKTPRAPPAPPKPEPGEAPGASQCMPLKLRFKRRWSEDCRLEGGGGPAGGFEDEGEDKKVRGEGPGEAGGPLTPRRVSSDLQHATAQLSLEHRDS
The method, boiled down: as §1

For test [13], the target named is T8, ETV3L (Homo sapiens, UniProt Q6ZN32 1-361).
T8 sequence: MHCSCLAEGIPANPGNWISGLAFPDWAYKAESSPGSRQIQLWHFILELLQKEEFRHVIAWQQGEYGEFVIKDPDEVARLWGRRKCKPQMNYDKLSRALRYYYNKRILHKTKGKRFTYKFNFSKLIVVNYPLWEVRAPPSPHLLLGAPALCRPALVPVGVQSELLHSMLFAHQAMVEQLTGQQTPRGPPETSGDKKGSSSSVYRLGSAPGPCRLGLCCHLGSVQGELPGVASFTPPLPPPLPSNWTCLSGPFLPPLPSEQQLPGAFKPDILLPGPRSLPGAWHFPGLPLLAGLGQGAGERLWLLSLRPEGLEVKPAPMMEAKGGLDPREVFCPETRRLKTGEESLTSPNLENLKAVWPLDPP
The method, boiled down:
as §1

The target in test [14] is T9, ETS2 (Homo sapiens, UniProt P15036 1-469).
T9 sequence: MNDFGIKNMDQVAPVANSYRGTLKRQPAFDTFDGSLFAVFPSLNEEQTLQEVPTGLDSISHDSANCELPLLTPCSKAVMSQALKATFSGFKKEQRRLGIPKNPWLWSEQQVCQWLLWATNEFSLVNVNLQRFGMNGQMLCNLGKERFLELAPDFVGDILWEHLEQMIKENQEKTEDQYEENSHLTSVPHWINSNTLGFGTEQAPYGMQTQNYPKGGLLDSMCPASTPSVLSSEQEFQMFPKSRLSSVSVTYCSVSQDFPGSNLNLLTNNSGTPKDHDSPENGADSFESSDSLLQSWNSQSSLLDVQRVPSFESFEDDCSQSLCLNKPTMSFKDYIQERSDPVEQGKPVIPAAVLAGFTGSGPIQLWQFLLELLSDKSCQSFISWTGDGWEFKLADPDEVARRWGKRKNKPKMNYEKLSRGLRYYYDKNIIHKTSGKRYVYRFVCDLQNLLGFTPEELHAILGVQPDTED
Put shortly:
as §1

Test [15] deals with T10, SPDEF (Homo sapiens, UniProt O95238 1-335).
T10 sequence: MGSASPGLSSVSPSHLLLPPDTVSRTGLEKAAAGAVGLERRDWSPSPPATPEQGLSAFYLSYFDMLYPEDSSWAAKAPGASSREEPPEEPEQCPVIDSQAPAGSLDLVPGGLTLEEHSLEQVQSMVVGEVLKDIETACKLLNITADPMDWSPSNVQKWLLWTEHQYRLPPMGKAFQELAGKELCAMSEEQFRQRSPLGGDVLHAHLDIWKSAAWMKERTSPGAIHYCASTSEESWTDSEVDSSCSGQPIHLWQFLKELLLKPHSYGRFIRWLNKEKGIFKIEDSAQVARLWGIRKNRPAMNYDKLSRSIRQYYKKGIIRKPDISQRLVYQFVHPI
Put shortly: as §1

For test [16], the target named is T11, ETV7 (Homo sapiens, UniProt Q9Y603 1-341).
T11 sequence: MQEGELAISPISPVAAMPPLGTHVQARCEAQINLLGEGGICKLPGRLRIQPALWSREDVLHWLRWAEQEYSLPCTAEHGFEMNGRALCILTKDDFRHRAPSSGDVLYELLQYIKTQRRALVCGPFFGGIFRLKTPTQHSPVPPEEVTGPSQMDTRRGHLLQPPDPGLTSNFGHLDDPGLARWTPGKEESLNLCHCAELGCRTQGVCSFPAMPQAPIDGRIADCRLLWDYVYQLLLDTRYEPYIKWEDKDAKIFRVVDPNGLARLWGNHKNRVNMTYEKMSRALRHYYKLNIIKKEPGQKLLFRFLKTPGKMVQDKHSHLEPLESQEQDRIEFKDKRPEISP
The method, boiled down:
as §1

The target of test [17] is T12, ETV3 (Homo sapiens, UniProt P41162-2 1-143).
T12 sequence: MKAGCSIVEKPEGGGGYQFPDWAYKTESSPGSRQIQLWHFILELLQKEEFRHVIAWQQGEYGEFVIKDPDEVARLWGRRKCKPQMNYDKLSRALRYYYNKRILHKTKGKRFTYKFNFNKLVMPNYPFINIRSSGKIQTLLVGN
Put shortly:
as §1

Sequence of ETV5 (P41161 whole entry): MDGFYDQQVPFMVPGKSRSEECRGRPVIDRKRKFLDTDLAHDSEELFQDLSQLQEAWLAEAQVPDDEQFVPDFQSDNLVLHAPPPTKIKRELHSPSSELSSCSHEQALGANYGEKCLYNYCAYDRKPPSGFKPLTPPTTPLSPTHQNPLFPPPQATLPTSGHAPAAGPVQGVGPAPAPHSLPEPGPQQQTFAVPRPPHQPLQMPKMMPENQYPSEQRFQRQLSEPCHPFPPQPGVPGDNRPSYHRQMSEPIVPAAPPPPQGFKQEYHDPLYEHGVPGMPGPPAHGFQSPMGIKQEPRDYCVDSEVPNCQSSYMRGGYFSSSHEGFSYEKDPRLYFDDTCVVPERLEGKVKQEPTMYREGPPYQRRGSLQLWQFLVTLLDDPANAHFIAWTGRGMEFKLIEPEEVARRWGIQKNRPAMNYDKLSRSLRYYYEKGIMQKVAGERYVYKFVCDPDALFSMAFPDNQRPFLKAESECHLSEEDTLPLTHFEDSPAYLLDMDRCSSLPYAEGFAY
Sequence of SPIB (Q01892 whole entry): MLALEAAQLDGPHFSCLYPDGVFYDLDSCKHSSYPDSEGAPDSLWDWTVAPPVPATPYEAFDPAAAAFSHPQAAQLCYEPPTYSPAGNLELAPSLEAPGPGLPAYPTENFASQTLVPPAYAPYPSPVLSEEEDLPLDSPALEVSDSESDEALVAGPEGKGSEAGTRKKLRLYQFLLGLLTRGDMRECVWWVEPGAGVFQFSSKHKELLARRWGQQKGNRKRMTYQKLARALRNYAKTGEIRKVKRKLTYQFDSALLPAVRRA

As to AGCGAT, the binding signal in test [1] was 1.11 fold enrichment (6-mer frequency, TF over GST control); in [2] it was 1.07 fold enrichment (6-mer frequency, TF over GST control); in test [3], 1.06 fold enrichment (6-mer frequency, TF over GST control); in test [4] it was 1.09 fold enrichment (6-mer frequency, TF over GST control); in test [5], 1.07 fold enrichment (6-mer frequency, TF over GST control); in test [6], 1.07 fold enrichment (6-mer frequency, TF over GST control). Besides, the binding signal in test [7] is 1.02 fold enrichment (6-mer frequency, TF over GST control); in test [8], 1.05 fold enrichment (6-mer frequency, TF over GST control); in test [9], 1.14 fold enrichment (6-mer frequency, TF over GST control); in [10], 1.07 fold enrichment (6-mer frequency, TF over GST control); in test [11] it was 1.02 fold enrichment (6-mer frequency, TF over GST control); in test [12], 1.09 fold enrichment (6-mer frequency, TF over GST control). The binding signal in [13] is 1.1 fold enrichment (6-mer frequency, TF over GST control); in [14] it was 1.09 fold enrichment (6-mer frequency, TF over GST control); in [15] it was 1.08 fold enrichment (6-mer frequency, TF over GST control); in [16], 1.09 fold enrichment (6-mer frequency, TF over GST control); in [17], 1.02 fold enrichment (6-mer frequency, TF over GST control).
